KCNH2 3.1 block: qHTS for Inhibitors of KCHN2 3.1: Mutant qHTS | activity change, % (tested at about 1.8 µM) | AID 720553, 2013 | Potassium voltage-gated channel subfamily H member 2, brain isoform KCNH2 3.1 (human) | U2OS KCNH2 3.1, thallium flux FluxOr; stronger effect = lower value | actives 0.95% (n = 340,000);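 active = maximum activity change below -70%; inconclusive = maximum activity change from -70% to -50%; inactive = maximum activity change above -50%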;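 also: thallium influx rate constant from kinetic fluorescence after stimulation buffer; % is scaled to controls: 0 for no effect and ±100 for the full control effect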
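Virally transduced U2OS (3.1 isoform, 4 h infection in dark at RT) → overnight 37 C → FluxOr + Red40 in HBSS/HEPES, 45 min → stimulation buffer, 2 min kinetic read → rate constant vs DMSO controls.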
TSG101-PTAP inh: qHTS Assay for Iinhibitors of HIV-1 Budding by Blocking the Interaction of PTAP/TSG101; Fluorescence polarization, FITC-PTAP peptide / Tsg101 binding; Potency, µM (top dose mostly 115 µM), without a hit: at the highest dose activity change, negative = inhibition, hits mostly inhibitors; 340,000 tested, under 10 active; active = well fitted inhibition curve with a large enough effect in the main read-out, with a control signal flat, not every such curve was filed as active; inconclusive = small, poorly fitted or top-dose-only effect, or effect the other way, or a change in a side signal; inactive = no such curve, though single readings can be large or run the other way; also: potency is read from the fitted curve at half-maximal effect; % of control where 0% means no effect
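Fluorescence anisotropy tracks displacement of a FITC-tagged PTAP peptide (50 nM) from the Tsg101 binding domain (10 uM), following a 20 min room-temperature incubation at pH 7.5.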
hERG WT inh: qHTS for Inhibitors of KCHN2 3.1: Wildtype qHTS. Voltage-gated inwardly rectifying potassium channel KCNH2 (Homo sapiens), Q12809. U2OS, BacMam KCNH2, thallium flux FluxOr; stronger effect = lower value. activity change, % at 1.84 µM. actives 0.37% (n = 340,000);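 active = maximum activity change below -70%; inconclusive = maximum activity change between -70% and -50%; inactive = maximum activity change above -50%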; also: % is scaled to controls: 0 for no effect and ±100 for the full control effect
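U2OS cells transduced with wild-type KCNH2 virus are loaded with FluxOr dye for 45 min, and thallium flux is measured in kinetic reads before and after stimulation buffer. Rate constants are normalized to DMSO controls.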
Tb PFK inh: qHTS Assay to Find Inhibitors of T. brucei phosphofructokinase | ATP-dependent 6-phosphofructokinase (Trypanosoma brucei brucei), O15648 | T. brucei PFK, ADP-Glo luminescence | Potency, µM (doses to about 57.5 µM), for inactives: at the top dose activity, negative = inhibition, most hits filed as inhibitors | actives 0.17% (n = 330,000) | AID 485367, 2010; active = well fitted inhibition curve with a large enough effect; inconclusive = small, poorly fitted or top-dose-only effect, or effect the other way;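 also: potency is read from the fitted curve at half-maximal effect; 0% = uninhibited 1x PFK enzyme wells and -100% = no-enzyme wells; nearly all actives have a fitted effect of over 60% in size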
Target sequence (O15648 whole entry, looked up): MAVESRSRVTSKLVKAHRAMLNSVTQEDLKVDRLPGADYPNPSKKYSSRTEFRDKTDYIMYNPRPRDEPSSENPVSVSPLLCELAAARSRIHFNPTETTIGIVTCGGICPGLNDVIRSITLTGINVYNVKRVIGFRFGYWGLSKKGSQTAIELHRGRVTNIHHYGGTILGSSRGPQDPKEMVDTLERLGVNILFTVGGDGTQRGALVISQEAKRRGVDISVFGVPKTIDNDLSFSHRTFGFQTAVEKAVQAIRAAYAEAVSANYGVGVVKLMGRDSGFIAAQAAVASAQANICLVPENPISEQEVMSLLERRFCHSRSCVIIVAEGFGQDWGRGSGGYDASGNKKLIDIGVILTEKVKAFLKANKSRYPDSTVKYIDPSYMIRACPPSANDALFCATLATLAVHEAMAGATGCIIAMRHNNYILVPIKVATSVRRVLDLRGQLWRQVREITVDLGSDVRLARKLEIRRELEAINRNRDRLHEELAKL
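Activity is normalized to no-enzyme wells (full inhibition) and 1.25 nM enzyme wells (no inhibition). Reaction: 0.5 mM F6P, 0.1 mM ATP, 45 min RT, ADP-Glo luminescence; concentration-response curves fitted and classed by quality.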
An asterisk follows results filed as active; ? = inconclusive; · = no result given; + = active, no number. Shown are actives, neighbours in structure and some others; about 1.2% of the full set was active somewhere.

SMILES	KCNH2 3.1 block	TSG101-PTAP inh	hERG WT inh	Tb PFK inh
COc1ccc(NC(=O)CN(C)CC(=O)N(C)C2(C#N)CCC(C)CC2)cc1 (stereo not drawn)	-2	-6%	-3	-7%
O=C(NCCN1CCN(c2cccc(Cl)c2)CC1)Nc1ccccc1	2	-4%	31	-13%
CCCc1c(C)[nH]c2ccc(C(=O)O)cc2c1=S	4	-2%	-82*	-7%
COc1ccccc1Nc1nc(N)nc(CN2CCCCCC2)n1	-19	-6%	-3	0%
CC(C)Cn1c(N2CCN(CC(=O)Nc3ccc(Cl)cc3)CC2)nc2ccccc21	-74*	0%	-16	2%
COC(C(=O)NNS(=O)(=O)c1ccccc1[N+](=O)[O-])c1ccccc1 (stereo not drawn)	12	-4%	-96*	4%
CCOc1ncccc1C(=O)NCc1ccc(OC)c(OC)c1	-102*	0%	-6	7%
Cc1nc(CNS(=O)(=O)c2cc(F)ccc2F)cs1	-181*	-10%	-8	2%
CCCCN1C(=O)C(CC(=O)NCc2cccc3ccccc23)CC(C(=O)N(C)C)=C1C (stereo not drawn)	-91*	·	7	·
C=CCn1c(SCCOc2ccc(OC)cc2)nnc1C(C)NC(=O)Cc1ccc(OC)cc1 (stereo not drawn)	-101*	-3%	6	5%
CCn1c(-c2nn(-c3ccccc3)ccc2=O)n[nH]c1=S	-10	-3%	+	-3%
CCN(CC)CC(O)CN(c1ccccc1)S(=O)(=O)c1ccc2ccccc2c1 (stereo not drawn)	-106*	-1%	-89*	-2%
CC(C)C[C@@H](CSc1ccccc1)N1CCN(CCc2ccccc2)CCC1=O	-101*	-9%	-77*	0%
COc1ccc(CN(C)CC(O)COc2ccc(C(=O)c3ccccc3)cc2)c(OC)c1OC (stereo not drawn)	?	-1%	-2	1%
CC1CC(C)CN(CCCNC(=O)C2CCN(c3nnc(-n4cccc4)s3)CC2)C1 (stereo not drawn)	6	-2%	5	-4%
Cc1c(NS(=O)(=O)c2ccc(Br)cc2)c(=O)n(-c2ccccc2)n1C	-33	-5%	1	0%
COc1c(C=O)c2c(c(OC)c1OC)-c1ccc(OC)c(=O)cc1C(NC(C)=O)CC2 (stereo not drawn)	2	0%	-12	·
Cc1ccc(S(=O)(=O)NCc2ccc(C(=O)NCCCN3CCC(Cc4ccccc4)CC3)cc2)cc1	-81*	2%	6	-6%
O=[N+]([O-])c1ccc(/C=C/C2=NN(c3ccccc3)C(c3ccco3)C2)cc1 (stereo not drawn)	-100*	10%	?	-1%
CCCCCCSc1ccc([C@@H]2[C@H]3C(=O)N(CC)C(=O)[C@H]3[C@]3(C(=O)OC)CCCN23)cc1	13	27%	0	0%
Cc1cc(Br)ccc1NC(=O)c1sc2ncnc(N3CCN(c4ccccn4)CC3)c2c1C	-110*	-1%	-106*	-1%
CN(Cc1ccc2nsnc2c1)C(=O)C1CCC(=O)N(CCc2ccccc2)C1 (stereo not drawn)	-34	·	15	·
CN(C)CCCN(C(=O)c1ccc2c(c1)CCCC2)c1nc2ccc(F)cc2s1	-72*	0%	?	-12%
O=C(CCl)N1CCN2C(=O)c3ccccc3C12c1ccc(Cl)cc1 (stereo not drawn)	3	0%	-5	15%
O=[N+]([O-])c1ccc(CN2CC(N3CCN(CCO)CC3)CS2(=O)=O)cc1 (stereo not drawn)	-2	·	-1	·
SMILES	KCNH2 3.1 block	TSG101-PTAP inh	hERG WT inh	Tb PFK inh
O=C(CCS(=O)(=O)c1ccc(Br)cc1)NCCc1ccccc1	0	-8%	15	-19%
CCCCNc1c(-c2ccc(-c3ccc(C(C)=O)cc3)c(OC)c2)nc2cc(C)ccn12	-71*	-2%	-15	3%
COc1cc(/C=N/NC(=O)C2CCN(CC(O)COCc3ccccc3)CC2)ccc1O (stereo not drawn)	-99*	-5%	-128*	-9%
C[C@@H]1CN([C@@H](C)CO)C(=O)CCCn2nncc2CO[C@H]1CN(C)S(=O)(=O)c1ccccc1F	-7	·	1	·
CC1CCN(S(=O)(=O)c2ccc3c(c2)N(CC(=O)NCCN2C(C)CCCC2C)C(=O)CS3)CC1 (stereo not drawn)	-23	1%	-76*	-4%
CC[C@]12c3[nH]c4ccc(OC)cc4c3CCN1C(=O)C(CC(=O)NC(C)(C)C)C[C@@H]2C(=O)N1CCN(C(=O)c2ccco2)CC1 (stereo partly drawn)	-3	-3%	3	-5%
c1ccc(C[C@H]2CN=C(Nc3ccccc3)N2CCC2CCCC2)cc1	-94*	3%	18	4%
Cc1ccc(S(=O)(=O)NCCC(=O)N2CCC(Cc3ccccc3)CC2)cc1	-25	-3%	-5	3%
CSc1nc(N2CCN(Cc3ccc4c(c3)OCO4)CC2)c2ccccc2n1	-73*	-4%	-1	-4%
Cc1ccc([C@H]2C[C@H](O)[C@@H](n3cc(-c4ccc(F)cc4)nn3)CN2C(=O)C2CCCCC2)cc1	9	·	7	·
O=C(COc1cc2oc(=O)c3c(c2cc1Cl)CCC3)NCCCn1ccnc1	3	5%	-8	3%
Cc1ccc(C)c(S(=O)(=O)N2CCCCC2CCNC(=O)C(=O)NCc2ccco2)c1 (stereo not drawn)	1	-1%	8	-9%
Cc1cc(C)c2c(CN3CCN(C/C=C/c4ccccc4)CC3)cc(=O)oc2c1	-87*	-3%	-101*	-2%
CCC1(c2ccc(F)cc2)NC(=O)N(CC(=O)c2cc(C)n(C3CC3)c2C)C1=O (stereo not drawn)	9	-2%	-3	1%
O=C(CSc1nnnn1C1CC1)Nc1cc(S(=O)(=O)N2CCCC2)ccc1Cl	4	-4%	1	4%
COc1cccc(CC(=O)OCC(=O)NNC(=O)c2ccc(Br)cc2)c1	8	1%	-4	-12%
S=c1[nH]nc(CSCCOc2ccc(Cl)cc2Cl)o1	-166*	-9%	-154*	-3%
O=C(N/N=C1\CCCc2c1[nH]c1ccc([N+](=O)[O-])cc21)c1ccncc1	·	·	·	0%
O=C(c1ccc(Cl)cc1)N1CCN(c2ccnc3cc(Cl)ccc23)CC1	-87*	-10%	-10	-3%
O=C(COC(=O)c1ccc(F)cc1F)NC(=O)Nc1ccc2c(c1)OCCO2	?	0%	-2	-5%
CC(C)C[C@@H](CSc1ccc(Br)cc1)N1CCN(CCc2ccccc2)CCC1=O	·	·	·	1%
Cn1c(SC(C(=O)Nc2ccc(F)cc2)c2ccccc2)nc2ccccc21 (stereo not drawn)	-82*	0%	-9	-3%
Cc1ccc(NC(=O)CCc2nnc3ccc(N4CCC5(CC4)OCCO5)nn23)cc1F	8	-3%	7	-13%
CSc1ccc(CN2CCN(Cc3ccc([N+](=O)[O-])cc3)CC2)cc1	-110*	-3%	-112*	0%
CN(C(=O)c1cc(-c2cccs2)nn1-c1ccccc1)C1CCS(=O)(=O)C1 (stereo not drawn)	-7	·	5	·
